RE007 growth inh: less growth of the S. pombe RE007 Vpr strain; S. pombe RE007 Vpr strain, BacTiter-Glo ATP luminescence, 24 h; Potency, µM (doses to about 92.2 µM), hits mostly inhibitors; 0.21% of 360,000 active; active = well fitted falling curve with a large enough effect; inconclusive = small, poorly fitted or top-dose-only effect; inactive = no such curve, though single readings can be large or run the other way; also: nearly all actives have a fitted effect of over 50% in size
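Fission yeast RE007 carrying one integrated HIV-1 vpr copy, seeded at OD 0.01 in PMG+AL medium with 23 nL pinned compound. Grown 24 h at 30 degrees; viability read by BacTiter-Glo luminescence after 5 min.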
LASV entry inh: inhibitors of Lassa virus binding or cell entry | Lassa virus pseudotype entry inhibition, cell reporter | Potency, µM (top dose mostly 37.9 µM), hits mostly inhibitors | 1.2% of 300,000 active | AID 540256; calls by dose curve; tested in HEK293 cells; also: nearly all actives have a fitted effect of over 50% in size
HCV inh: HCV inhibition | AID 651820 | 3.4% of 340,000 active | Huh7.5.1 HCVcc-Cre infection, luciferase reporter, 44 h | Potency, µM (top dose mostly 41.8 µM), usual class: inhibitors
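Cells (1,000/well) were plated 4 h before compound, then infected with HCVcc-Cre virus (~0.5 moi). After 44 h further culture, infection was read as luciferase luminescence following a 15 min substrate incubation at room temperature.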
Marburg entry inh: inhibitors of Marburg virus binding or cell entry | 1.8% of 300,000 active | Marburg virus pseudotyped entry inhibition, cell reporter | Potency, µM (top dose mostly 37.8 µM), most hits filed as inhibitors; calls by dose curve; tested in HEK293 cells
FMDV antiviral: antivirals against foot and mouth disease virus; FMDV antiviral cell-based qHTS; 1.2% of 410,000 active; Potency, µM (titrated, usually from 57.9 µM), actives largely listed as inhibitors; AID 1159524; calls by dose curve; tested in HEK293T cells; also: read-out not given here; nearly all actives have a fitted effect of over 45% in size
Sm TGR block: inhibitors of Schistosoma mansoni thioredoxin glutathione reductase | Q962Y6 | purified TGR, DTNB reduction, TNB absorbance 405 nm | Potency, µM (doses to about 114 µM), usual class: inhibitors | 3% of 360,000 active; also: nearly all actives have a fitted effect of over 60% in size
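TGR 20 nM + NADPH 100 uM (dispensed conc.), cpd preinc 15 min RT; start with NADPH (500 uM addition) then DTNB (15 mM addition). Kinetic TNB absorbance, 405 nm filter. Four-parameter Hill fit across titration.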
Numbers stand for hits. Only some compounds are listed: those with a hit (about 7.2% of all), similar ones and a draw of the others. Unless noted, calls follow the shape of the dose curve; as a rule, active = well fitted curve in the direction sought with a large enough effect; inconclusive = small, poorly fitted or top-dose-only effect, or another doubt; inactive = no such curve, though single readings can be large; an effect the other way counts as inactive or inconclusive.

For O=C1NC(=O)/C(=C/c2ccc(-c3ccc(F)cc3O)o2)S1 the results were LASV entry inh inactive and Marburg entry inh inactive.
For COc1ccc(CNCC(O)(c2ccccc2)c2ccc(Cl)cc2)cc1 (configuration not stated) the results were RE007 growth inh inactive, LASV entry inh inactive, HCV inh inconclusive, Marburg entry inh inconclusive, FMDV antiviral inactive and Sm TGR block inactive.
O=C(C1COc2ccccc2O1)N1CCN(c2nc3c(F)cccc3s2)CC1 (configuration not stated) was read as LASV entry inh inactive, FMDV antiviral inactive and Sm TGR block inactive.
`CCC1(C2CCN(Cc3cccc(Cl)c3)CC2)NC(=O)N(CC2COc3ccccc3O2)C1=O` (configuration not stated) gave FMDV antiviral inactive.
For CN(C)c1ccc(/C=C2/C(=O)Nc3ccccc32)cc1 the results were Marburg entry inh 2µM and FMDV antiviral inactive.
`CCOc1ccc(-c2noc(-c3ccncc3)n2)cc1OCC` gave RE007 growth inh inactive, LASV entry inh inactive, HCV inh inconclusive, Marburg entry inh inactive, FMDV antiviral inactive and Sm TGR block inactive.
Screening CCC(C(=O)Nc1ccc(C)c(Cl)c1)n1c(=O)c(-c2ccccc2NC(C)=O)nc2ccccc21 (configuration not stated) returned LASV entry inh inactive, Marburg entry inh inactive, FMDV antiviral inconclusive and Sm TGR block inactive.
COc1ccc(-c2noc(-c3ccco3)n2)cc1OC was read as RE007 growth inh inactive, LASV entry inh inconclusive, HCV inh 11µM, Marburg entry inh inactive, FMDV antiviral inactive and Sm TGR block inactive.
COc1ccc(C(C[N+](=O)[O-])c2c(-c3ccccc3)cc3ccccn23)c(OC)c1 (configuration not stated) was read as RE007 growth inh inconclusive, LASV entry inh inactive, HCV inh inactive, Marburg entry inh inactive, FMDV antiviral inactive and Sm TGR block 56.2µM.
`Cc1cccc(NC(=O)CC2C(=O)OCCN2Cc2ccccc2)c1` (configuration not stated) gave LASV entry inh inactive, Marburg entry inh inactive, FMDV antiviral inactive and Sm TGR block inactive.
Screening COc1ccc(NC(=O)CSc2nc3c([nH]c4ccccc43)c(=O)n2-c2ccccc2)c(OC)c1 returned LASV entry inh inactive, FMDV antiviral inactive and Sm TGR block inactive.
Screening O=C(N/N=C/c1ccc2ncccc2c1)c1ccco1 returned RE007 growth inh inactive, LASV entry inh 2.5µM, HCV inh inactive, Marburg entry inh 1.3µM, FMDV antiviral inactive and Sm TGR block inactive.
For O=C1/C(=C/c2cccnc2)CC/C1=C\c1cccnc1 the results were RE007 growth inh inactive, LASV entry inh inactive, HCV inh inactive, Marburg entry inh inconclusive, FMDV antiviral 28µM and Sm TGR block inactive.
`CCc1ccc2oc(-c3ccc(OC)cc3)cc(=Nc3c(C)n(C)n(-c4ccccc4)c3=O)c2c1` gave RE007 growth inh inactive, HCV inh 10µM, FMDV antiviral inactive and Sm TGR block inactive.
`O=C(CN1CCCCC1)Nc1nc(-c2ccc(Cl)cc2)cs1` gave RE007 growth inh inactive, LASV entry inh inactive, HCV inh 10µM, Marburg entry inh inactive, FMDV antiviral inactive and Sm TGR block inactive.
O=C(NCc1ccccc1Br)c1ccc2nc(N3CCCCC3)sc2c1 was read as Marburg entry inh inactive, FMDV antiviral inactive and Sm TGR block inactive.
COC(=O)c1sccc1NC(=O)c1cc(OC)cc(OC)c1 was read as RE007 growth inh inactive, LASV entry inh inactive, HCV inh inactive, Marburg entry inh inactive, FMDV antiviral inactive and Sm TGR block inactive.
Screening Cc1ccc(C)c(NC(=O)CSc2nncn2C)c1 returned RE007 growth inh inactive, HCV inh inactive, FMDV antiviral inactive and Sm TGR block inactive.
For CCN(CC)C(=O)CSC1=C(C#N)C(c2cccs2)C=C(C)N1 (configuration not stated) the results were RE007 growth inh inactive, LASV entry inh inconclusive, HCV inh inactive, Marburg entry inh 7.9µM, FMDV antiviral inactive and Sm TGR block inactive.
Screening CC(=O)C1C(N2CC2)CC2C3CCC4=CC(=O)CCC4(C)C3CCC21C (configuration not stated) returned RE007 growth inh inactive, LASV entry inh inconclusive, HCV inh 0.56µM, Marburg entry inh inconclusive and FMDV antiviral inactive.
For CCOc1ccc(-c2nc(N)ncc2Oc2ccc(OC)cc2)c(O)c1 the results were RE007 growth inh inactive, LASV entry inh inactive, HCV inh 14.1µM, Marburg entry inh inactive, FMDV antiviral inactive and Sm TGR block inactive.
Screening O=C(Nc1nc2ccccc2s1)c1cnccn1 returned RE007 growth inh inactive, LASV entry inh inconclusive, HCV inh inactive, Marburg entry inh 6.5µM and Sm TGR block inactive.
Cc1ccc(C(=O)Nc2nc3ccc(S(C)(=O)=O)cc3s2)s1 was read as RE007 growth inh inactive, LASV entry inh inconclusive, HCV inh inactive, Marburg entry inh inactive, FMDV antiviral inactive and Sm TGR block inactive.
COc1ccc(S(=O)(=O)N2CCCCCC2)cc1NC(=O)CN1C(=O)NC(C)(c2ccccc2)C1=O (configuration not stated) was read as RE007 growth inh inactive, LASV entry inh inactive, HCV inh inconclusive, Marburg entry inh inconclusive, FMDV antiviral inactive and Sm TGR block 35µM.
Screening Cc1cc2ccccn2c1C(C[N+](=O)[O-])c1ccc(N(C)C)cc1 (configuration not stated) returned RE007 growth inh inactive, LASV entry inh inactive, HCV inh inactive, Marburg entry inh inconclusive, FMDV antiviral inactive and Sm TGR block inconclusive.
Screening Cc1ccc(C(=O)C2=C(O)C(=O)N(Cc3cccnc3)C2c2ccc(Cl)cc2)o1 (configuration not stated) returned RE007 growth inh inactive, LASV entry inh inactive, HCV inh inactive, Marburg entry inh inactive, FMDV antiviral 16µM and Sm TGR block inactive.
For O=C1[C@H]2[C@H]3[C@H](O)[C@H](O)C/C(=N\OC[C@@H](O)COCc4ccco4)[C@H]3CC[C@H]2C(=O)N1C1CCCCC1 the results were Marburg entry inh inactive.
`CC(=O)c1c(C(=O)O)[nH]c(C(=O)O)c1C` gave RE007 growth inh inactive, LASV entry inh inactive, HCV inh inactive, Marburg entry inh inactive, FMDV antiviral inactive and Sm TGR block 10µM.
Screening O=C(Nc1ccccc1N1CCOCC1)c1ccccc1[N+](=O)[O-] returned RE007 growth inh inactive, LASV entry inh inactive, HCV inh inactive, Marburg entry inh inactive, FMDV antiviral inactive and Sm TGR block inactive.
Cc1nc2sc(-c3ccccc3)cc2c(=O)[nH]1 was read as RE007 growth inh inactive, LASV entry inh inconclusive, HCV inh 10µM, Marburg entry inh inconclusive and Sm TGR block inactive.
For c1ccc(N2CCCCC2)c(Nc2nc3ccccc3n3cnnc23)c1 the results were RE007 growth inh inactive, LASV entry inh inconclusive, HCV inh 6.3µM, Marburg entry inh inconclusive, FMDV antiviral inactive and Sm TGR block inactive.
For Cc1cc(N2CCC(C(=O)Nc3ccc(Cl)cc3)CC2)n2nc(C)c(-c3ccc(Cl)cc3)c2n1 the results were LASV entry inh inactive, Marburg entry inh inactive, FMDV antiviral inactive and Sm TGR block inactive.
